The panel holds about 79,000 compounds, 15% with a hit somewhere; the sample as a whole holds those more often. The source made the active and inactive calls. No stated cut-off is given here; in the data, active means growth inhibition above about 70%; inactive means the rest.
Experiments:
[1] = NCI Yeast Anticancer Drug Screen. Data for the rad50 strain (AID 155);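 further: 0% = growth of vehicle-only cultures of the same strain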; details: S. cerevisiae rad50 strain growth inhibition, stronger effect = higher value
In short: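 A DNA repair-deficient yeast mutant serves as the test organism; compound-induced growth inhibition is calculated against vehicle-treated cells.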

[2] = NCI Yeast Anticancer Drug Screen. Data for the mec2-1 strain (AID 157); details: S. cerevisiae mec2-1 strain, stronger effect = higher value
In short: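 Yeast mec2-1 mutant treated with compound. Readout: growth inhibition vs vehicle controls.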

[3] = NCI Yeast Anticancer Drug Screen. Data for the sgs1 mgt1 strain (AID 161);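 further: 0% = growth of cultures given vehicle only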; details: S. cerevisiae sgs1 mgt1 strain, stronger effect = higher value
In short: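 Test agents were incubated with a DNA-repair-mutant yeast strain. Growth was then read and compared against vehicle-treated controls.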

[4] = NCI Yeast Anticancer Drug Screen. Data for the cln2 rad14 strain (AID 165);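 further: 0% = growth equal to vehicle treated cultures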; details: S. cerevisiae cln2 rad14 strain, stronger effect = higher value
In short: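 cln2 rad14 yeast strain; compound exposure; growth inhibition read vs vehicle controls.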

[5] = NCI Yeast Anticancer Drug Screen. Data for the bub3 strain (AID 167); details: S. cerevisiae bub3 mutant strain, stronger effect = higher value
In short: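 Inhibition values come from growth of compound-treated mutant yeast normalised to vehicle-treated controls.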

[6] = NCI Yeast Anticancer Drug Screen. Data for the mlh1 rad18 strain (AID 175); details: S. cerevisiae mlh1 rad18 strain growth inhibition, stronger effect = higher value
In short: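 Yeast w/ defined DNA-repair lesions; compound exposure; growth vs vehicle controls → % inhibition.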

[7] = at 5.0 µM (retest, dose inferred, filed as 0.5)
[8] = at 50.0 µM (retest, dose inferred, filed as 5.0)

| Compound | growth inhibition [1, 7] | growth inhibition [1, 8] | growth inhibition ([1]; at 50.0 µM) | growth inhibition [2, 7] | growth inhibition [2, 8] | growth inhibition ([2]; at 50.0 µM) | growth inhibition [3, 7] | growth inhibition [3, 8] | growth inhibition ([3]; at 50.0 µM) | growth inhibition [4, 7] | growth inhibition [4, 8] | growth inhibition ([4]; at 50.0 µM) | growth inhibition [5, 7] | growth inhibition [5, 8] | growth inhibition ([5]; at 50.0 µM) | growth inhibition [6, 7] | growth inhibition [6, 8] | growth inhibition ([6]; at 50.0 µM) |
| --- | --- | --- | --- | --- | --- | --- | --- | --- | --- | --- | --- | --- | --- | --- | --- | --- | --- | --- |
| Cc1ccsc1/C=N/Nc1cc(C)c2cccc(C)c2n1 | 1% (inactive) | 47% (inactive) | 48.5% (inactive) | -23% (inactive) | 21% (inactive) | 30.3% (inactive) | -11% (inactive) | 24% (inactive) | 48.4% (inactive) | 4% (inactive) | 38% (inactive) | 33.8% (inactive) | -12% (inactive) | 63% (inactive) | 15.4% (inactive) | -8% (inactive) | 57% (inactive) | 63.2% (inactive) |
| Cc1cccc(N=Nc2ccc(O)cc2)c1 | -152% (inactive) | 98% (active) | 99.6% (active) | -58% (inactive) | 98% (active) | 99.5% (active) | -71% (inactive) | 98% (active) | 99.4% (active) | -71% (inactive) | 98% (active) | 98.6% (active) | -72% (inactive) | 97% (active) | 98.5% (active) | -154% (inactive) | 98% (active) | 99.3% (active) |
| COC(=O)c1ccc(CCc2cc(O)ccc2O)cc1 | 58% (inactive) | 99% (active) | 98.8% (active) | 74% (active) | 100% (active) | 98.5% (active) | 70% (active) | 99% (active) | 98% (active) | 27% (inactive) | 99% (active) | 88.8% (active) | 52% (inactive) | 99% (active) | 98.5% (active) | 88% (active) | 99% (active) | 98.8% (active) |
| COc1ccc2cc(C3CCCC3(C)CC(=O)O)ccc2c1 (stereo not drawn) | 7% (inactive) | 11% (inactive) | 57.2% (inactive) | 11% (inactive) | 10% (inactive) | 39.9% (inactive) | 4% (inactive) | 8% (inactive) | 62.1% (inactive) | 3% (inactive) | 7% (inactive) | 11.1% (inactive) | 2% (inactive) | 2% (inactive) | 3.85% (inactive) | 1% (inactive) | 9% (inactive) | 64.5% (inactive) |
| c1cc2c(cc1CCCCCCCCCCc1ccc3c(c1)CCC3)CCC2 | -4% (inactive) | -5% (inactive) | 2.75% (inactive) | -13% (inactive) | -8% (inactive) | 3.85% (inactive) | 9% (inactive) | 2% (inactive) | 3.3% (inactive) | -4% (inactive) | 0% (inactive) | 79.8% (active) | -6% (inactive) | -2% (inactive) | 2.95% (inactive) | -2% (inactive) | -38% (inactive) | 10.6% (inactive) |
| O=C(Oc1cc(Cl)c(Cl)cc1Cl)c1ccco1 | 0% (inactive) | -1% (inactive) | -1.8% (inactive) | 4% (inactive) | 5% (inactive) | -5.4% (inactive) | 0% (inactive) | -3% (inactive) | 23.9% (inactive) | 3% (inactive) | -5% (inactive) | -10.2% (inactive) | 30% (inactive) | 18% (inactive) | 84.8% (active) | 1% (inactive) | -4% (inactive) | -0.9% (inactive) |

— PubChem BioAssay (NCI)
